The values below come from PubChem BioAssay AID1578 (Sanford-Burnham Center for Chemical Genomics, 2009).

The whole screen tested about 290,000 compounds, of which about 3,000 (1%) were called active. The sample as a whole holds a higher share of actives than the screen did. Values without a mark were called inactive. Cut-off read from the data, not from the text of the source: active = inhibition mostly above about 36% (no sharp cut-off); inactive = mostly below about 34%.

The experiment in a line: inhibition of NOD1-driven NF-kB reporter – cell-based, luminescence, uHTS, primary screen (AID 1578).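 Note: HEK-293T reporter cells stimulated with the NOD1 agonist gamma-tri-DAP.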 The settings on record: NOD1-driven NF-kB luciferase reporter cells, at 4 µM, active compounds read high. On the technique in general: In a reporter assay the amount or activity of a reporter protein is the signal.
In general, inhibition refers to the relative decrease from the control value, in per cent. As for `Cc1cc(C)cc(NC(=O)C[n+]2ccccc2)c1`, the inhibition was 45.4%.

Regarding `CCCCNC(=O)[C@@H]1CSC2c3ccccc3C(=O)N21` (some centres undefined), the inhibition was -0.2%.

`CC(C)(C)c1ccc(OCCNC(=S)NC(=O)c2cccnc2)cc1`: the inhibition is -17.1%.

In the case of `Cc1cc(SCC(N)=O)nc(SCC(=O)c2ccccc2)n1`, the inhibition was 28.1%.

As to `Cc1ccc(C(NC(=O)NCCCN2CCOCC2)=C(Cl)Cl)cc1F`, the inhibition was 34.4%.

In the case of `CC(NC(=O)/C(C#N)=C/c1ccco1)c1ccccc1` (centres undefined), the inhibition was -8.1%.

In the case of `CC[n+]1c(/C=C2\C=C(C)CC(C)(C)C2)sc2ccccc21`, the inhibition is 20.8%.

As for `Cc1cccc(-c2nc3c(c(SCC(N)=O)n2)CCCC3)c1`, the inhibition was -10.2%.

In the case of `Cc1cc(Cl)cc(Cl)c1OCC(=O)NCc1ccco1`, the inhibition was 20.4%.

Regarding `Cc1cc(S(=O)(=O)Nc2ccc(C(=O)NCC(C)(C)N3CCOCC3)cc2)ccc1F`, the inhibition was -4.6%.

Regarding `O=C(O)c1ccc(/C=C(\c2nc3ccccc3[nH]2)c2nc3ccccc3s2)cc1`, the inhibition was 4.6%.

For `Cc1ccc(OS(=O)(=O)c2c(C)nn(C)c2Cl)c(C)c1`, the inhibition was -19.4%.

Consider `S=c1[nH]cnc2scc(-c3ccccc3)c12`, for which the inhibition is -0.1%.

In the case of `CC(C)(C)n1cc(S(=O)(=O)c2ccccc2)[nH]c1=O`, the inhibition was -26.3%.

In the case of `CC(C)(C)N=C1NN=C(c2cc3ccccc3o2)CS1`, the inhibition is -38.4%.

`Cc1cc(C)cc(OCC(=O)Nc2ccc(CN3CCCCC3)cc2)c1`: the inhibition was -37.6%.

In the case of `CCOc1ccc(/C(O)=C2/C(=O)C(=O)N(c3ncccn3)C2c2ccc(Cl)cc2)cc1` (centres undefined), the inhibition was -1%.

For the compound `O=C(Nc1ccccc1)c1cn2ccccc2n1`, the inhibition is 1.1%.

Take `COC(=O)c1ccsc1NC(=O)CCc1ccccc1`: the inhibition is -59.2%.

Consider `COc1ccc(-n2nnnc2SCC(=O)Nc2nc3c(s2)CCCC3)cc1`, for which the inhibition was 43.4%.

With `Cc1cccc(-c2nnc(SCC(=O)NC3CC3)n2C)c1`, the inhibition was -27.5%.

For `COc1cc(OC)cc(C(=O)N[C@H](C(=O)OCc2cc(=O)oc3cc(C)ccc23)C(C)C)c1`, the inhibition is -34.2%.

On to `Cc1cc(NS(=O)(=O)c2ccc(NC(=O)c3ccco3)cc2)no1`, for which the inhibition was 9.2%.

On to `Cc1ccc(Nc2nc(CSc3nnc(-c4cccnc4)n3-c3ccccc3F)cs2)cc1`, for which the inhibition was 18.9%.

As for `O=S(=O)(Nc1cc(Sc2ncn[nH]2)c(O)c2ccccc12)c1ccccc1`, the inhibition is -1.5%.

As to `CCOC(=O)C1=C(C)NC(=O)NC1c1cc2c(cc1Br)OCO2` (centres undefined), the inhibition was -20.8%.

Regarding `CC1CCN(C(=O)c2ccccc2NC(=O)c2cccc(S(=O)(=O)N(C)C)c2)CC1`, the inhibition is -46.2%.

In the case of `N#C/C(=C(/O)COC(=O)Cc1c[nH]c2ccccc12)c1nc2ccccc2[nH]1`, the inhibition was -14.1%.

On to `CN(C)S(=O)(=O)Oc1ccc(C(=O)Nc2cccc(Cl)c2)cc1`, for which the inhibition was -35.9%.

As for `Cc1c(C(=O)Nc2ccc3c(c2)OCCO3)sc2nc(-c3ccccc3)cn12`, the inhibition is 79.1% (active).

Regarding `CN=C1SC(CC(=O)Nc2ccc(F)cc2F)C(=O)N1/N=C/c1ccc(OC(F)F)c(OC)c1` (centres undefined), the inhibition was -35.2%.

Take `COc1ccc2cc(CCl)c(Cl)nc2c1`: the inhibition was 70.1% (active).

Take `CCC(C)(C(=O)NC1CCCCC1)N(C(=O)CC1NC(=O)NC1=O)c1c(C)n(C)n(-c2ccccc2)c1=O` (centres undefined): the inhibition was -11.2%.

With `CC(=O)c1sc(Nc2nc3ccc(F)cc3s2)nc1C`, the inhibition was -20.9%.

For the compound `COc1cccc(CN(Cc2ccco2)C(c2ccc(F)cc2)c2nnnn2C(C)(C)C)c1` (centres undefined), the inhibition was 50.8% (active).

With `COc1ccc(CCNC(=O)c2ccc(-c3ccc([N+](=O)[O-])cc3Cl)o2)cc1`, the inhibition is 4.2%.

`Cc1cc(Cl)ccc1C(=O)C1CCCN(C(=O)c2cnn(C(C)C)c2)C1` (centres undefined): the inhibition was -17.9%.

Regarding `O=C(/C=C/c1ccc([N+](=O)[O-])cc1)Nc1cccnc1`, the inhibition is -4.6%.

Take `O=C(CSc1nnc(NC(=O)C2CC2)s1)NCc1ccc(F)cc1`: the inhibition was -10%.

With `C=CCn1c(/N=C/c2ccc(OC)cc2)nc2ccccc21`, the inhibition was -6.3%.

For `O=C(O)/C=C/c1ccccc1[N+](=O)[O-]`, the inhibition was 2.2%.

Consider `CCN(CC)Cc1c(C(=O)N/N=C/c2ccc(OCc3ccccc3C)cc2)nnn1-c1nonc1N`, for which the inhibition is -6.7%.

`COc1ccc(C(=O)NC2CCCc3c2cnn3-c2cccc(C)c2C)o1` (centres undefined): the inhibition was 0.8%.

In the case of `CC(=O)c1c(C)[nH]c(C(=O)OCC(=O)Nc2ccccc2Cl)c1C`, the inhibition is 51.1% (active).

Take `COc1ccc2ccccc2c1/C=N\NC(=O)c1ccc(C)s1`: the inhibition is -3.2%.

Regarding `O=C(CCCN1C(=O)S/C(=C/C=C/c2ccccc2)C1=O)Nc1ccc(C(=O)O)cc1`, the inhibition is -38%.

Take `Cc1ccc(C)c(N2CCN(C(=O)CCNC(=O)Cn3ccc4ccccc4c3=O)CC2)c1`: the inhibition was 33%.

`CS(=O)(=O)N(CCC#N)Cc1ccc(C=O)o1`: the inhibition was -32.9%.

Regarding `Cc1ccc(N/N=C2\CS(=O)(=O)N(C)c3ccsc32)cc1`, the inhibition was 58.9% (active).

In the case of `CC1=NN(C(=O)c2ccc(Cn3nc(C)c([N+](=O)[O-])c3C)o2)C(O)(C(F)(F)F)C1` (centres undefined), the inhibition is -21.3%.

Consider `O=C1CCC(=O)N1CC1CC2CCC1C2` (centres undefined), for which the inhibition was 0.2%.

Regarding `CCCN(CC(=O)Nc1ccc(C(N)=O)cc1)CC(=O)Nc1ccc(Cl)cc1Cl`, the inhibition is -30.3%.

For `O=C(NCc1cccnc1)c1ccc(-c2ccccc2[N+](=O)[O-])o1`, the inhibition was -24.4%.

Regarding `CN(C(=O)COc1ccc(Cl)cc1)c1nnc(C23CC4CC(CC(C4)C2)C3)s1`, the inhibition was 4.5%.

Take `CN(C(=O)COC(=O)/C=C/c1cccc([N+](=O)[O-])c1)C1CCS(=O)(=O)C1` (centres undefined): the inhibition was 61.3% (active).

On to `COc1ccc(-c2csc(N3CCN(c4cc(C)nc5ccccc45)CC3)n2)cc1OC`, for which the inhibition is 54.5% (active).

In the case of `O=C(O)Cc1cc(I)c(Oc2ccc(O)c(I)c2)c(I)c1`, the inhibition was -16.4%.

In the case of `COc1ccc(/C=C/c2c([N+](=O)[O-])c(=O)n(C)c(=O)n2C)cc1`, the inhibition was -2.9%.

Consider `O=C(CSc1nc2ccccc2[nH]1)N1CCN(c2ccccc2)CC1`, for which the inhibition was -37.6%.

`COC(=O)C1=C(C)Nc2c(c(=O)n(C)c(=O)n2C)C1c1ccncc1` (centres undefined): the inhibition is 68.6% (active).

As to `CCCN1C=CC(=C2C(=O)c3ccccc3C2=O)C=C1`, the inhibition was 97.9%.

`C=CCN=C1NN=C(c2cc(C)n(CCOC)c2C)CS1`: the inhibition is 88.5% (active).

Turning to `COc1cc(C)c(C)cc1S(=O)(=O)n1c(C)nc2ccccc21`, the inhibition is -11.1%.

Take `Cc1noc2ncnc(N3CCCC3)c12`: the inhibition was -13.8%.

As for `CCOC(=O)/C(=N\Nc1ccccc1)S(=O)(=O)c1ccccc1`, the inhibition was 0.6%.

On to `COc1cc(OC)cc(C(=O)OCCCOC(=O)c2cc(OC)cc(OC)c2)c1`, for which the inhibition was -7.2%.

On to `Cc1nc(N2CCN(c3ccccn3)CC2)c2c(C)c(C(=O)Nc3ccc(F)cc3F)sc2n1`, for which the inhibition was 12.3%.

Regarding `Cc1ccccc1-c1nc(CN2CCCC2c2ccc(F)cc2)c(C)o1` (centres undefined), the inhibition is -29.5%.

On to `CCOC(=O)NC1(C(F)(F)F)C(=O)N(Cc2ccccc2)C2=C1C(=O)CC(C)(C)C2` (centres undefined), for which the inhibition is 0.2%.

Turning to `COC(=O)C1CC23C=CCN4CCC5(c6ccccc6NC15C2C)C43` (centres undefined), the inhibition is 46.8% (active).

For `Cc1ccc(S(=O)(=O)NCc2ccc(C(=O)N3CCN(c4ccccc4)CC3)cc2)cc1`, the inhibition was 15.5%.

`Cc1ccc(CNC(=O)C2CCN(c3nn4c(=O)cc(C)nc4s3)CC2)cc1`: the inhibition was -23.9%.

Consider `O=C(c1cccc(S(=O)(=O)N2CCc3ccccc3C2)c1)N1CCN(c2ccc(O)cc2)CC1`, for which the inhibition was -37.3%.

As to `COc1ccc(Cn2c3nc4ccccc4nc3c3c(=O)n(Cc4ccco4)c(C)nc32)cc1`, the inhibition is 110% (active).

For `Oc1c(Cl)cc(Cl)cc1/C=N/NC(=S)NC1CC2C=CC1C2` (centres undefined), the inhibition was 26.6%.

`CNc1ccn(C2CCCO2)c(=O)n1` (centres undefined): the inhibition was 1.2%.

For the compound `COc1cccc(C(=O)NC2CCN(CC(=O)Nc3nccs3)CC2)c1`, the inhibition was 7.4%.

As for `CCn1nc([N+](=O)[O-])c(C(C#N)c2nc3ccccc3n2C)c(Cl)c1=O` (centres undefined), the inhibition was 32%.

Regarding `COc1ccc(CN2CCC(n3nccc3NC(=O)c3ccc4c(c3)OCO4)CC2)cc1C`, the inhibition was -12.5%.

Consider `COc1ccc(C(=O)N2CCC(C(=O)c3c(C)cc(C)cc3C)CC2)cc1`, for which the inhibition is -8.8%.

With `Cc1cccc(NC(=O)Cc2c(F)cccc2Cl)n1`, the inhibition is -46.6%.

Turning to `CCc1nccn1S(=O)(=O)c1cc(OC)c(Cl)cc1OC`, the inhibition is -4.5%.

On to `Oc1c(Br)cc(Br)c(/C=N/n2c(-c3ccccc3)n[nH]c2=S)c1Br`, for which the inhibition was 63.3% (active).

Take `COCCN=C1NN=C(c2cc(C)n(CC3CCCO3)c2C)CS1` (centres undefined): the inhibition was 9.1%.

In the case of `Cc1nc2ccccc2nc1CSc1nnc(N)s1`, the inhibition was -18%.

Turning to `Cc1cc(C(=O)COC(=O)CN(C)S(=O)(=O)c2ccc(Cl)cc2)c(C)n1Cc1cccs1`, the inhibition is -20.9%.

Take `CC(=O)NCc1ccc(-c2csc(N)n2)s1`: the inhibition was 1.1%.

As to `CCCCc1ccc(NC(=O)C(=O)NCCN2CCN(Cc3ccc([N+](=O)[O-])cc3)CC2)cc1`, the inhibition is 34.7% (active).

As for `CC12CCC(C(=O)O)(c3nc(C#N)c(C#N)nc31)C2(C)C` (centres undefined), the inhibition was -25.8%.

Turning to `CCCCCCCN(C(=O)CCl)c1ccccc1C`, the inhibition was 27.2%.

`O=C(O)CCCNC(=O)c1cncc(O)c1`: the inhibition is 15.1%.

Regarding `Cc1ccc(C(=O)NCCCN2CCOCC2)c(C)c1`, the inhibition is -33.2%.

Take `COc1cccc(NC(=O)c2ccccc2N2C(=O)C3C4C=CC(C5CC45)C3C2=O)c1` (centres undefined): the inhibition was -54.1%.

As to `CCOC(=O)c1c(C)[nH]c(C)c1C(=O)CSc1nc2ccccc2c(=O)n1-c1ccc(F)cc1`, the inhibition is -19.8%.
